An excerpt weighted towards active compounds, which were near 20% of everything screened.
HCMV inh – human cytomegalovirus inhibition | HFF cells, HCMV-luciferase reporter, 72 h; hits give low values | activity change, negative = inhibition, % at 57.5 µM | 410,000 tested, 4.5% active | AID 1259415; in the data active = activity change below about -60%; inconclusive = no clear call, values can overlap the other calls; inactive = above about -39%; also: % is scaled to controls: 0 for no effect and ±100 for the full control effect
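Compounds were evaluated in HFFs infected with an HCMV luciferase reporter virus (MOI 1 PFU/cell). Luciferase in lysates collected 72 h post infection served as the replication measure.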
Cycloheximide cs – affects cycloheximide protein synthesis inhibition readout, counter-screen; 300,000 tested, 12% active; cell reporter, cycloheximide protein synthesis inhibition counterscreen; max response, %; AID 2314; in the data active = max response mostly above about 13%, no sharp cut-off; inactive = mostly below about 14%; also: read at 38.3 µM for the half of the compounds with a filed dose; 0% is about no effect
Pf growth 48h – inhibits P. falciparum growth in the first generation, 48 h; P. falciparum luciferase growth in erythrocytes, 48 h; 310,000 tested, 5.9% active; Potency, µM (titrated, usually from 28.7 µM), for inactives: top-dose activity change, negative = inhibition, usual class: inhibitors; also: potency is read from the fitted curve at half-maximal effect; % is scaled to controls: 0 for no effect and ±100 for the full control effect
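Firefly luciferase activity from engineered P. falciparum reports growth; inhibitors lower the luminescent signal. Cultures contained 2% hematocrit erythrocytes at 0.1% final parasitemia.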
Shiga toxin inh – blocks Shiga toxin action in Vero cells. 290,000 tested, 9.2% active. inhibition, % at 38.7 µM. Vero cells, Shiga toxin protein synthesis inhibition reporter; in the data active = inhibition mostly above about 28%, no sharp cut-off; inactive = mostly below about 43%; also: 0% is about no effect
Pf growth 96h – P. falciparum growth inhibition at 96 hours | P. falciparum luciferase reporter growth, 96 h | Potency, µM (top dose mostly 28.7 µM), for the others: top-dose activity change, negative = inhibition, actives largely listed as inhibitors | 320,000 tested, 6.9% active; also: potency is read from the fitted curve at half-maximal effect; % is scaled to controls: 0 for no effect and ±100 for the full control effect
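Cell-based qHTS: luciferase-tagged P. falciparum in erythrocytes (2% hematocrit, 0.05% parasitemia final) incubated with compounds for 96 hours, 37 C, 5% CO2; luciferase detection reagent then added and luminescence measured.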
Starred values were filed as active, the others as inactive; ? = inconclusive; . = no result shown. Unless noted, calls follow the shape of the dose curve; as a rule, active = well fitted inhibition curve with a large enough effect; inconclusive = small, poorly fitted or top-dose-only effect, or another doubt; inactive = no such curve, though single readings can be large or run the other way.

SMILES	HCMV inh	Cycloheximide cs	Pf growth 48h	Shiga toxin inh	Pf growth 96h
Oc1[nH]c2ccccc2c1N=Nc1nncc2ccccc12	49.1	34.9*	?	60.4*	3.5%
Cn1c(=O)cc(OCCCC(=O)NCc2ccco2)c2ccccc21	256.1	4.0	-2.3%	12.4	11.7µM*
Oc1ccc(N=Nc2c(O)ccc3ccccc23)cc1	-8.5	32.0*	?	-36.1	?
CCC(CC)C(=O)Nc1ccc(-c2cn3cccnc3n2)cc1	30.9	13.8*	22.2%	30.8*	364.1%
CCN1CCCC1CNC(=S)Nc1ccc(C(C)=O)cc1 (centres undefined)	-9.8	13.7	14.7µM*	-18.7	-23.5%
CC(C)Oc1ccc(C(=O)NCC(=O)N2CCN(S(=O)(=O)/C=C/c3ccccc3)CC2)cc1	-30.1	.	14.7µM*	.	?
Cc1nc(-c2ccc(C)c(S(=O)(=O)N3CCC(C(=O)Nc4ccc(Cl)cc4)CC3)c2)no1	-74.8*	.	.	.	.
CC(=O)N1CCN(c2ccc(NC(=O)c3ccc4c(c3)OCO4)cc2)CC1	31.2	2.3	2.5%	26.3	-24.9%
N#CCCN(C(=O)COC(=O)c1cc2ccccc2oc1=O)c1ccccc1	-10.0	.	9.5%	.	9.5%
Cc1cc(C)c(C)c(S(=O)(=O)NCc2ccncc2)c1C	-68.1*	-3.4	8.6%	-10.0	?
Cc1nn(-c2ccccn2)c2c1C(c1c(F)cccc1Cl)C1=C(N2)c2ccccc2C1=O (centres undefined)	.	-0.7	10.4µM*	-5.3	9.28µM*
O=C(Nc1ccccc1C(=O)N1CCCCC1)NC1CCCCC1	-37.8	-1.7	-2.5%	-12.8	-4.9%
Cc1ccccc1OCC(=O)NCC1CCCO1 (centres undefined)	-5.7	1.1	7.3%	66.8	?
Cn1c2c(c(=O)n(C)c1=O)C(c1cc(Br)ccc1F)CC(=O)N2 (centres undefined)	4.5	.	.	.	.
Brc1cccc(Nc2nc(-c3cccnc3)cs2)c1	113.0	25.3*	0.5%	.	102.2%
Cc1ccc(OCCCn2c(CO)nc3ccccc32)cc1	-13.0	18.4*	64.8%	67.0*	6.8%
COc1ccc(S(=O)(=O)N2CCN(CC(=O)Nc3ccc(C)c(F)c3)CC2)cc1	-22.9	-1.7	-36.2%	14.8	13.6%
COc1ccc(CCNC(=O)COc2ncnc3ccccc23)cc1	5.2	-0.8	9.0%	15.9	25.9%
COc1cc(C(=O)NCCOc2cccc3cccnc23)cc(OC)c1OC	132.3	5.9	242.5%	20.7	-26.6%
O=C(NCCNCCO)C1(C(F)(F)F)CC(CCc2ccccc2)CCCO1 (centres undefined)	.	-2.8	.	-3.3	.
CCOC(=O)N1CCc2c(sc3c2c(=O)n(Cc2ccccc2)c(=O)n3Cc2cccc(Cl)c2)C1	10.1	.	.	.	.
O=C(CNC(=O)c1ccccc1Cl)N/N=C/c1ccc([N+](=O)[O-])s1	-92.8*	-1.7	?	17.8	?
COc1ccc(N2C(=O)NC(=O)C2=O)cc1	26.8	40.3*	0.7%	4.3	9.4%
NC(=O)c1ccc2c(=O)n3c(-c4cccs4)csc3nc2c1	32.0	24.7*	49.2%	32.0*	33.4%
Cc1ccc2cc(C3CC(c4cccs4)=NN3S(C)(=O)=O)c(Cl)nc2c1 (centres undefined)	?	-3.3	?	14.3	?
SMILES	HCMV inh	Cycloheximide cs	Pf growth 48h	Shiga toxin inh	Pf growth 96h
CC(C)n1c(SCC(=O)NCc2ccco2)nnc1C1CC1	14.4	-2.0	-18.2%	17.7	?
NC(=O)[C@H]1O[C@@H](O)[C@H](O)[C@@H](O)[C@@H]1O	.	.	-10.4%	.	-29.1%
S=C(Nc1ccc(Cl)cc1)N1CCCC1	-18.9	29.7*	14.9%	36.5	42.1%
CC1CCCN1c1ccnc2cc(Cl)ccc12 (centres undefined)	-39.2	.	.	.	.
Cc1cccc(N(C(=O)c2nsc(Cl)c2Cl)C(C(=O)NC2CCCC2)c2ccc(O)cc2)c1C (centres undefined)	?	6.7	7.38µM*	4.8	?
CCCCn1c(N)c(N(CC(C)C)C(=O)C2CCN(c3ncnc4sc(C)c(C)c34)CC2)c(=O)[nH]c1=O	?	.	5.22µM*	.	2.94µM*
O=C1CC(c2ccccc2C(F)(F)F)c2c(c3ccccc3[nH]c2=O)O1 (centres undefined)	-0.6	.	.	.	.
OC(COC(c1ccc(F)cc1)c1ccc(F)cc1)CN1CCc2ccccc2C1 (centres undefined)	-61.2*	-5.9	?	-3.9	?
Cn1c(N)c(C(=O)CSc2nnc(Cc3cccs3)n2C2CC2)c(=O)n(C)c1=O	-36.0	.	5.22µM*	.	3.29µM*
Cc1cc(F)ccc1Nc1nc2ccccc2n2nnnc12	-3.8	.	.	.	.
O=C(/C=C/Nc1ccc(Br)cc1F)c1ccccc1	-4.1	38.1*	169.8%	40.6*	42.8%
O=C(NCCc1c[nH]c2ccccc12)c1ccc(-n2cnnn2)cc1	36.1	5.0	?	24.7	1.0%
O=C1NC(=S)NC(=O)C1=Cc1ccc(Br)s1	-100.5*	0.9	4.7%	-2.6	?
COc1cc(CNc2ccc(C(=O)O)cc2)cc(Br)c1OCC(=O)NC(C)(C)C	-12.8	-1.5	-10.6%	7.5	-1.9%
COCC(=O)Nc1ccc(-c2cn3cccnc3n2)cc1	60.0	26.7*	65.0%	36.3	?
CCOC(=O)C1=C(C)NC(=O)NC1/C=C/c1ccccc1OC (centres undefined)	-15.6	-3.4	2.4%	-11.5	-20.8%
Cc1cccc(-c2ccc(C=Nc3c(C)n(C)n(-c4ccccc4)c3=O)o2)c1	7.9	28.1*	-3.3%	35.1	-21.3%
O=[N+]([O-])c1cccc(-c2cc3cccc[n+]3cc2-c2cccc([N+](=O)[O-])c2)c1	-15.0	-2.9	0.522µM*	-7.6	0.165µM*
CCC(CO)Oc1cc(NCc2ccccc2F)c2ncn(C(C)C)c2c1 (centres undefined)	11.9	.	5.22µM*	.	4.65µM*
CCC(C)[C@H](NC(=O)NCc1ccccc1Cl)C(=O)O (some centres undefined)	22.0	-1.5	15.8%	-4.5	.
O=C(CN(Cc1ccc(F)cc1)C(=O)c1ccco1)NCc1ccc(F)cc1	-9.8	0.7	-4.8%	-9.3	0.0%
COc1cccc(NC(=O)CN(C)C(=O)COc2ccccc2Cc2ccccc2)c1	-9.8	.	?	.	5.22µM*
COc1ccccc1CN(C)CC(=O)NC(=O)NC1CCCCC1	-12.9	.	?	.	?
Cc1cc(Cl)cc2sc(NC(=O)C3CC3)nc12	29.3	10.8*	37.6%	14.7	68.3%
CC1=C(CC(=O)O)c2cc(F)ccc2C1=Cc1ccc(S(C)(=O)=O)cc1	38.6	.	?	.	-16.7%
CCOc1ccccc1C(=O)N(Cc1sccc1C)C1CCS(=O)(=O)C1 (centres undefined)	-11.3	-5.8	?	-5.1	26.7%

Screening results deposited in PubChem by National Center for Advancing Translational Sciences (NCATS).
